{"source": "PubChem BioAssay AID1159580", "about": "(chemical genetic matrix, 2015)", "test": "chemical genetic growth profiling, strain panel (AID 1159580);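 also: tested at 20 µM; growth read once vehicle control cultures reached saturation at 30 °C; 1 = growth at the plate median or of vehicle wells; lower values mean less growth of the strain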", "details": "S. cerevisiae deletion strains, growth OD", "note": "“And” between values parts separate entries of the source, which are not always exact repeats. Equal entries are not always repeated. Hit rate of the full screen: of about 5,500 compounds, about 2,000 (36%) were called active. Not shown: some 18% with an inconclusive outcome. Rule as the data show it: active = normalized growth mostly below about 0.91 (no sharp cut-off); inconclusive = no clear call, values can overlap the other calls; inactive = mostly above about 0.92. Some of the results follow."}
{"smiles": "O=C1OCCN1/N=C\\c1ccc([N+](=O)[O-])o1", "values": [{"measurement": "normalized growth", "setting": "locus YAL013W, strain DEP1, stronger effect = lower value", "value": "0.986 (inactive)"}, {"measurement": "normalized growth", "setting": "locus YAL021C, strain ccr4, stronger effect = lower value", "value": "0.961 (inactive)"}, {"measurement": "normalized growth", "setting": "locus YAL026C, strain drs2, stronger effect = lower value", "value": "0.889 (active)"}, {"measurement": "normalized growth", "setting": "locus YAL030W, strain snc1, stronger effect = lower value", "value": "0.999 (inactive)"}, {"measurement": "normalized growth", "setting": "locus YBL061C, strain skt5, stronger effect = lower value", "value": "1 (inactive)"}, {"measurement": "normalized growth", "setting": "locus YBR009C, strain hhf1, stronger effect = lower value", "value": "0.97 (inactive)"}, {"measurement": "normalized growth", "setting": "locus YBR021W, strain FUR4, stronger effect = lower value", "value": "1.03 (inactive)"}, {"measurement": "normalized growth", "setting": "locus YBR023C, strain chs3, stronger effect = lower value", "value": "1 (inactive)"}, {"measurement": "normalized growth", "setting": "locus YBR171W, strain sec66, stronger effect = lower value", "value": "0.987 (inactive)"}, {"measurement": "normalized growth", "setting": "locus YBR229C, strain ROT2, stronger effect = lower value", "value": "0.999 (inactive)"}, {"measurement": "normalized growth", "setting": "locus YBR231C, strain swc5, stronger effect = lower value", "value": "0.929 (inactive)"}, {"measurement": "normalized growth", "setting": "locus YBR279W, strain paf1, stronger effect = lower value", "value": "0.986 (inactive)"}, {"measurement": "normalized growth", "setting": "locus YCL011C, strain gbp2, stronger effect = lower value", "value": "0.991 (inactive)"}, {"measurement": "normalized growth", "setting": "locus YCL016C, strain dcc1, stronger effect = lower value", "value": "0.935 (inactive)"}, {"measurement": "normalized growth", "setting": "locus YCL029C, strain bik1, stronger effect = lower value", "value": "0.97 (inactive)"}, {"measurement": "normalized growth", "setting": "locus YCL061C, strain MRC1, stronger effect = lower value", "value": "0.987 (inactive)"}, {"measurement": "normalized growth", "setting": "locus YCL069W, strain vba3, stronger effect = lower value", "value": "0.993 (inactive)"}, {"measurement": "normalized growth", "setting": "locus YCR088W, strain abp1, stronger effect = lower value", "value": "0.976 (inactive)"}, {"measurement": "normalized growth", "setting": "locus YDL005C, strain med2, stronger effect = lower value", "value": "0.998 (inactive)"}, {"measurement": "normalized growth", "setting": "locus YDL035C, strain GPR1, stronger effect = lower value", "value": "0.913 (inactive)"}, {"measurement": "normalized growth", "setting": "locus YDL040C, strain nat1, stronger effect = lower value", "value": "1 (inactive)"}, {"measurement": "normalized growth", "setting": "locus YDL074C, strain BRE1, stronger effect = lower value", "value": "0.885 (inactive)"}, {"measurement": "normalized growth", "setting": "locus YDL101C, strain DUN1, stronger effect = lower value", "value": "0.95 (inactive)"}, {"measurement": "normalized growth", "setting": "locus YDL185W, strain tfp1, stronger effect = lower value", "value": "0.993 (inactive)"}, {"measurement": "normalized growth", "setting": "locus YDL192W, strain arf1, stronger effect = lower value", "value": "0.99 (inactive)"}, {"measurement": "normalized growth", "setting": "locus YDR001C, strain nth1, stronger effect = lower value", "value": "1 (inactive)"}, {"measurement": "normalized growth", "setting": "locus YDR069C, strain doa4, stronger effect = lower value", "value": "0.928 (inactive)"}, {"measurement": "normalized growth", "setting": "locus YDR101C, strain arx1, stronger effect = lower value", "value": "0.92 (inactive)"}, {"measurement": "normalized growth", "setting": "locus YDR137W, strain rgp1, stronger effect = lower value", "value": "0.901 (inactive)"}, {"measurement": "normalized growth", "setting": "locus YDR150W, strain NUM1, stronger effect = lower value", "value": "1.01 (inactive)"}, {"measurement": "normalized growth", "setting": "locus YDR159W, strain sac3, stronger effect = lower value", "value": "1.01 (inactive)"}, {"measurement": "normalized growth", "setting": "locus YDR162C, strain NBP2, stronger effect = lower value", "value": "0.771 (active)"}, {"measurement": "normalized growth", "setting": "locus YDR195W, strain ref2", "value": "1.14 (inactive)"}, {"measurement": "normalized growth", "setting": "locus YDR297W, strain sur2, stronger effect = lower value", "value": "0.992 (inactive)"}, {"measurement": "normalized growth", "setting": "locus YDR318W, strain mcm21, stronger effect = lower value", "value": "0.919 (inactive)"}, {"measurement": "normalized growth", "setting": "locus YDR334W, strain swr1, stronger effect = lower value", "value": "1.01 (inactive)"}, {"measurement": "normalized growth", "setting": "locus YDR335W, strain msn5, stronger effect = lower value", "value": "0.975 (inactive)"}, {"measurement": "normalized growth", "setting": "locus YDR388W, stronger effect = lower value", "value": "0.982 (inactive)"}, {"measurement": "normalized growth", "setting": "locus YDR392W, strain spt3, stronger effect = lower value", "value": "0.72 (active)"}, {"measurement": "normalized growth", "setting": "locus YDR502C, strain sam2, stronger effect = lower value", "value": "0.92 (active)"}, {"measurement": "normalized growth", "setting": "locus YEL003W, strain gim4, stronger effect = lower value", "value": "0.916 (inactive)"}, {"measurement": "normalized growth", "setting": "locus YEL037C, strain rad23, stronger effect = lower value", "value": "0.986 (inactive)"}, {"measurement": "normalized growth", "setting": "locus YEL061C, strain CIN8 (second series), stronger effect = lower value", "value": "1 (inactive)"}, {"measurement": "normalized growth", "setting": "locus YEL061C, strain CIN8, stronger effect = lower value", "value": "0.999 (inactive)"}, {"measurement": "normalized growth", "setting": "locus YER015W, strain faa2, stronger effect = lower value", "value": "0.986 (inactive)"}, {"measurement": "normalized growth", "setting": "locus YER016W, strain bim1, stronger effect = lower value", "value": "0.932 (inactive)"}, {"measurement": "normalized growth", "setting": "locus YER110C, stronger effect = lower value", "value": "0.979 (inactive)"}, {"measurement": "normalized growth", "setting": "locus YER111C, strain swi4, stronger effect = lower value", "value": "1.01 (inactive)"}, {"measurement": "normalized growth", "setting": "locus YER155C, strain BEM2 (second series), stronger effect = lower value", "value": "0.788 (active)"}, {"measurement": "normalized growth", "setting": "locus YER155C, strain BEM2, stronger effect = lower value", "value": "0.996 (inactive)"}, {"measurement": "normalized growth", "setting": "locus YER167W, strain BCK2, stronger effect = lower value", "value": "0.978 (inactive)"}, {"measurement": "normalized growth", "setting": "locus YFR010W, strain ubp6, stronger effect = lower value", "value": "0.919 (inactive)"}, {"measurement": "normalized growth", "setting": "locus YGL078C, strain dbp3, stronger effect = lower value", "value": "0.955 (inactive)"}, {"measurement": "normalized growth", "setting": "locus YGL086W, strain mad1, stronger effect = lower value", "value": "0.923 (active)"}, {"measurement": "normalized growth", "setting": "locus YGL167C, strain pmr1, stronger effect = lower value", "value": "1 (inactive)"}, {"measurement": "normalized growth", "setting": "locus YGL173C, strain kem1, stronger effect = lower value", "value": "0.982 (inactive)"}, {"measurement": "normalized growth", "setting": "locus YGL227W, strain vid30, stronger effect = lower value", "value": "1 (inactive)"}, {"measurement": "normalized growth", "setting": "locus YGL240W, strain doc1, stronger effect = lower value", "value": "0.935 (inactive)"}, {"measurement": "normalized growth", "setting": "locus YGL248W, strain PDE1, stronger effect = lower value", "value": "0.944 (inactive)"}, {"measurement": "normalized growth", "setting": "locus YGL253W, strain hxk2, stronger effect = lower value", "value": "0.934 (inactive)"}, {"measurement": "normalized growth", "setting": "locus YGR135W, strain pre9, stronger effect = lower value", "value": "0.936 (inactive)"}, {"measurement": "normalized growth", "setting": "locus YGR252W, strain gcn5, stronger effect = lower value", "value": "0.808 (inactive)"}, {"measurement": "normalized growth", "setting": "locus YHR013C, strain ard1, stronger effect = lower value", "value": "1.01 (inactive)"}, {"measurement": "normalized growth", "setting": "locus YHR027C, strain rpn1, stronger effect = lower value", "value": "0.967 (inactive)"}, {"measurement": "normalized growth", "setting": "locus YHR030C, strain SLT2, stronger effect = lower value", "value": "1 (inactive) and 0.876 (inactive)"}, {"measurement": "normalized growth", "setting": "locus YHR079C, strain IRE1 (second series), stronger effect = lower value", "value": "0.937 (inactive)"}, {"measurement": "normalized growth", "setting": "locus YHR079C, strain IRE1, stronger effect = lower value", "value": "0.88 (inactive)"}, {"measurement": "normalized growth", "setting": "locus YHR094C, strain hxt1, stronger effect = lower value", "value": "0.999 (inactive)"}, {"measurement": "normalized growth", "setting": "locus YHR129C, strain ARP1, stronger effect = lower value", "value": "0.992 (inactive)"}, {"measurement": "normalized growth", "setting": "locus YHR142W, strain chs7, stronger effect = lower value", "value": "0.967 (inactive)"}, {"measurement": "normalized growth", "setting": "locus YHR200W, strain rpn10, stronger effect = lower value", "value": "0.995 (inactive)"}, {"measurement": "normalized growth", "setting": "locus YIL066C, strain RNR3, stronger effect = lower value", "value": "0.997 (inactive)"}, {"measurement": "normalized growth", "setting": "locus YIL073C, strain SPO22, stronger effect = lower value", "value": "0.761 (inactive)"}, {"measurement": "normalized growth", "setting": "locus YIL125W, strain kgd1, stronger effect = lower value", "value": "0.974 (inactive)"}, {"measurement": "normalized growth", "setting": "locus YIR030C, strain dcg1, stronger effect = lower value", "value": "0.967 (inactive)"}, {"measurement": "normalized growth", "setting": "locus YJL092W, strain hpr5, stronger effect = lower value", "value": "0.937 (inactive)"}, {"measurement": "normalized growth", "setting": "locus YJL095W, strain BCK1 (second series), stronger effect = lower value", "value": "1.02 (inactive)"}, {"measurement": "normalized growth", "setting": "locus YJL095W, strain BCK1, stronger effect = lower value", "value": "0.883 (inactive) and 0.85 (active)"}, {"measurement": "normalized growth", "setting": "locus YJL115W, strain asf1, stronger effect = lower value", "value": "0.982 (inactive)"}, {"measurement": "normalized growth", "setting": "locus YJL129C, strain trk1, stronger effect = lower value", "value": "1.09 (inactive)"}, {"measurement": "normalized growth", "setting": "locus YJL134W, strain LCB3, stronger effect = lower value", "value": "0.998 (inactive)"}, {"measurement": "normalized growth", "setting": "locus YJL154C, strain vps35, stronger effect = lower value", "value": "0.993 (inactive)"}, {"measurement": "normalized growth", "setting": "locus YJL164C, strain tpk1, stronger effect = lower value", "value": "0.962 (inactive)"}, {"measurement": "normalized growth", "setting": "locus YJL166W, strain qcr8, stronger effect = lower value", "value": "0.985 (inactive)"}, {"measurement": "normalized growth", "setting": "locus YJL168C, strain set2, stronger effect = lower value", "value": "0.999 (inactive)"}, {"measurement": "normalized growth", "setting": "locus YJL187C, strain SWE1 (second series), stronger effect = lower value", "value": "0.971 (inactive)"}, {"measurement": "normalized growth", "setting": "locus YJL187C, strain SWE1, stronger effect = lower value", "value": "1 (inactive)"}, {"measurement": "normalized growth", "setting": "locus YJR043C, strain POL32, stronger effect = lower value", "value": "0.762 (active)"}, {"measurement": "normalized growth", "setting": "locus YJR066W, strain TOR1, stronger effect = lower value", "value": "0.826 (inactive)"}]}
